Source: the supplement of paper PMC10849652
The full data set covers some 8,800 targets. This sample favours those with a hit. About 0.5% of all pairs of compound and target were hits.

Assays:
Assay in all cases: log2 fold change, soluble protein after heating vs DMSO (PISA); higher = thermal stabilisation; K562 lysate, 10 uM; active = over 0.2 and 3.5 SD of the protein, either way, in both replicates (recomputed)
erlotinib = compound: C#Cc1cccc(Nc2ncnc3cc(OCCOC)c(OCCOC)cc23)c1 [erlotinib]
Summary of the method: (§1)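 A 30 min treatment with 10 μM compound was applied to crude K562 extract at 1 mg/mL protein in PBS pH 7.4 with 1 mM MgCl2. Heating for 3 min spanned 48°C-58°C, after which aliquots were pooled, adjusted to 0.5% NP-40 at 4°C and spun at 21,000xg for 90 min. TMTpro 16plex LC-MS/MS of the supernatant, with channel sums equalised, gave values recorded as log-two fold change in thermal stability against solvent controls, from duplicates.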

[1] = compound: C/C(=N\NC(=O)C1=CC(=CC=C1)S(=O)(=O)N2CCOCC2)/C3=C(C=CC(=C3)Cl)O
Summary of the method: as §1

[2] = compound: C1=CC(=CC=C1C2=NC3=C(N2)C=C(C=C3)C(=O)N)OC4=CC=C(C=C4)Cl
Summary of the method: as §1

[3] = compound: C1=CC2=C(C=CC(=C2)/C=C\3/C(=O)NC(=NCC4=CC=CS4)S3)N=C1
Summary of the method: as §1

[4] = compound: C1=CC2=NC=CN=C2C=C1/C=C/3\C(=O)NC(=O)S3
Summary of the method: as §1

[5] = compound: C1=CC=C(C=C1)C2=NC(=C(N2)C3=CC=NC=C3)C4=CC(=C(C=C4)Cl)O
Summary of the method: as §1

[6] = compound: C1=CC=C2C(=C1)C3=NNC4=CC=CC(=C43)C2=O
Summary of the method: as §1

[7] = compound: C1CCN(C1)C(=O)NC2=CC=CC(=C2)NC3=NC=C(C(=N3)NCCC4=CN=CN4)Br
Summary of the method: as §1

[8] = compound: C1CN(CCC1(CC2=CC=C(C=C2)Cl)N)C3=NC=NC4=C3C=CN4
Summary of the method: as §1

IRAK-1-4 Inhibitor I = compound: C1COCCN1CCN2C3=CC=CC=C3N=C2NC(=O)C4=CC(=CC=C4)[N+](=O)[O-] [IRAK-1-4 Inhibitor I]
Summary of the method: as §1

Measured: log2 fold change

ALDH5A1 isoform 2 (UniProt P51649)
inactive: erlotinib -0.005 | [1] 0.045 | [2] 0.024 | [3] -0.009 | [4] 0.006 | [5] 0.013 | [6] -0.026 | [7] -0.013 | [8] -0.002 | IRAK-1-4 Inhibitor I -0.012

APAF1 (UniProt O14727)
inactive: erlotinib 0.005 | [1] 0.084 | [2] -0.054 | [3] 0.019 | [4] -0.016 | [5] -0.029 | [6] -0.003 | [7] 0.022 | [8] 0.015 | IRAK-1-4 Inhibitor I -0.021

AP1G2 (UniProt O75843)
Chain of UniProt O75843 (O75843 whole entry, looked up): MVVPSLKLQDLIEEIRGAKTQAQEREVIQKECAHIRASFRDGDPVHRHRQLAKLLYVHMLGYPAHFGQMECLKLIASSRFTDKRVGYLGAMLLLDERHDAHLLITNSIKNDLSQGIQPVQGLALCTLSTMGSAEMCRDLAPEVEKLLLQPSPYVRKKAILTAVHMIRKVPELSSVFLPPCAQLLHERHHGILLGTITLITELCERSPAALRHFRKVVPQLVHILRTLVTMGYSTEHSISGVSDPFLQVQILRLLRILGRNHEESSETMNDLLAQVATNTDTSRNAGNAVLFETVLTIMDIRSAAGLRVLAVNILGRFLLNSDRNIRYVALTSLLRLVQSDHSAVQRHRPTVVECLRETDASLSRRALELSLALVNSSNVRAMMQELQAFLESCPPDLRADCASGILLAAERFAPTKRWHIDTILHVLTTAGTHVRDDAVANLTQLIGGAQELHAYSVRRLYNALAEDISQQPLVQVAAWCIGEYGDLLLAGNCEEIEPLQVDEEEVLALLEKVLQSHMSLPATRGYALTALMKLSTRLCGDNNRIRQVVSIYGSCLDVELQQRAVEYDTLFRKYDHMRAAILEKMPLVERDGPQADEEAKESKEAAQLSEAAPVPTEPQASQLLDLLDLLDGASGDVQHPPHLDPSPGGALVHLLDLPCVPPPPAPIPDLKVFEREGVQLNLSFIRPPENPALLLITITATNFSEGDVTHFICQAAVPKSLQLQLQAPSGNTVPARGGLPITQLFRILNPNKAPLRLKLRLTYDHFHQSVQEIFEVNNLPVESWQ
inactive: erlotinib 0.052 | [1] 0.016 | [2] 0.068 | [3] -0.116 | [4] -0.07 | [5] 0 | [6] 0.001 | [7] -0.003 | [8] 0.034 | IRAK-1-4 Inhibitor I -0.007

ABCF2 isoform 2 (UniProt Q9UG63)
Chain of UniProt Q9UG63 (Q9UG63 whole entry, looked up): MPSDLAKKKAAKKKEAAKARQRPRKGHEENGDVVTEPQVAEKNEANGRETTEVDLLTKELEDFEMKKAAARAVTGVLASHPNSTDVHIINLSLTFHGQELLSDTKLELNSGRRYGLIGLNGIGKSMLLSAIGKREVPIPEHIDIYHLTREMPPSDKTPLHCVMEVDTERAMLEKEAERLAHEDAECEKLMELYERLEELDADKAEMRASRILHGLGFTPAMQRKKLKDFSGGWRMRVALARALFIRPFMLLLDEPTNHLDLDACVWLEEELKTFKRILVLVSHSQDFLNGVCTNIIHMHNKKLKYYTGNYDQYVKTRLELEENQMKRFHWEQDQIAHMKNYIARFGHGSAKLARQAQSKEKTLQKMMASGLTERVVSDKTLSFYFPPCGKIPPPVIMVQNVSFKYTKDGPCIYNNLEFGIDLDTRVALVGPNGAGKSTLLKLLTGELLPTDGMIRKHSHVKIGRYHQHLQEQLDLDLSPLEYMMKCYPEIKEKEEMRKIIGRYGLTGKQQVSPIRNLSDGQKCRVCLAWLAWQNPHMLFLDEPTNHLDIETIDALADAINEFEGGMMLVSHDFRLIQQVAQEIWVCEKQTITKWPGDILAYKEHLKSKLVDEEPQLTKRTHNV
inactive: erlotinib 0.046 | [1] -0.029 | [2] -0.049 | [3] -0.025 | [4] 0.01 | [5] 0.018 | [6] -0.042 | [7] 0.049 | [8] 0.016 | IRAK-1-4 Inhibitor I -0.047

ALG3 (UniProt Q92685)
inactive: erlotinib 0.19 | [1] -0.117 | [2] -0.12 | [3] -0.037 | [4] 0.056 | [5] -0.016 | [6] -0.182 | [7] -0.103 | [8] -0.037 | IRAK-1-4 Inhibitor I 0.019

ACTG1 (UniProt I3L4N8)
inactive: erlotinib 0.118 | [1] 0.163 | [2] -0.016 | [3] 0.029 | [4] -0.2 | [5] 0.054 | [6] -0.207 | [7] -0.142 | [8] -0.143 | IRAK-1-4 Inhibitor I -0.013

APEX1 (UniProt P27695)
Chain of UniProt P27695 (P27695 whole entry, looked up): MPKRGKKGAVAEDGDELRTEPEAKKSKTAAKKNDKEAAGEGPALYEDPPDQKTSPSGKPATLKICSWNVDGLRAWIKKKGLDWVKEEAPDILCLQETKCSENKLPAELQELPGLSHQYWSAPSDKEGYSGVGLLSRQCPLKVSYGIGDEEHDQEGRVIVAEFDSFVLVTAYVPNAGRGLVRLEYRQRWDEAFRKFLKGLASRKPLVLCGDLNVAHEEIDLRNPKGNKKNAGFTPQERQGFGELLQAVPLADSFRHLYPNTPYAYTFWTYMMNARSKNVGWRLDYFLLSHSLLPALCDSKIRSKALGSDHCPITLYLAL
inactive: erlotinib 0.026 | [1] 0.011 | [2] -0.011 | [3] 0.016 | [4] 0 | [5] 0.004 | [6] -0.072 | [7] 0 | [8] 0.003 | IRAK-1-4 Inhibitor I -0.007

ADAR isoform 4 (UniProt P55265)
inactive: erlotinib -0.029 | [1] -0.114 | [2] -0.06 | [3] -0.031 | [4] 0.002 | [5] 0.001 | [6] -0.029 | [7] 0.002 | [8] -0.017 | IRAK-1-4 Inhibitor I 0

AKAP8L (UniProt Q9ULX6)
Chain of UniProt Q9ULX6 (Q9ULX6 whole entry, looked up): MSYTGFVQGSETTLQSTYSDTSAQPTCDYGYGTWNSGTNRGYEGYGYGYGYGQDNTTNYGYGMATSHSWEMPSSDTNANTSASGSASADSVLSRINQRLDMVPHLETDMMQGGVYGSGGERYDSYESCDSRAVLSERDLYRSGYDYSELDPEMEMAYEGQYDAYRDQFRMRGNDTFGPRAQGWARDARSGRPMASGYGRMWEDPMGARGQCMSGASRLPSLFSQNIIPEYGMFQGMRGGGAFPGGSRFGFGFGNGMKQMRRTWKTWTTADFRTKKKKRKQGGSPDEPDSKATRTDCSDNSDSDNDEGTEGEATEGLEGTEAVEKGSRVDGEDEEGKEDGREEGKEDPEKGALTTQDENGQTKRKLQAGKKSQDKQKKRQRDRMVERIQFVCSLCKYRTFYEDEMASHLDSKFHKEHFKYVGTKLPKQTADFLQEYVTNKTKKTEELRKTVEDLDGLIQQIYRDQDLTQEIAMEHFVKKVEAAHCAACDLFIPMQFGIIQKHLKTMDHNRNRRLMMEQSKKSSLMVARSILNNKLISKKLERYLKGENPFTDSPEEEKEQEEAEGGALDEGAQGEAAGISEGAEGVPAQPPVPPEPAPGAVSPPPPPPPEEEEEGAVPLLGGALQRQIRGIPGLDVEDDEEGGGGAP
inactive: erlotinib 0.061 | [1] 0.093 | [2] 0.032 | [3] 0.002 | [4] 0.017 | [5] 0 | [6] -0.022 | [7] 0.029 | [8] -0.032 | IRAK-1-4 Inhibitor I -0.002

AKR1B1 (UniProt P15121)
inactive: erlotinib -0.044 | [1] -0.001 | [2] -0.006 | [3] 0.012 | [4] -0.009 | [5] -0.047 | [6] -0.044 | [7] -0.043 | [8] -0.003 | IRAK-1-4 Inhibitor I -0.021

ARHGAP21 (UniProt Q5T5U3)
inactive: erlotinib -0.013 | [1] -0.182 | [2] -0.025 | [3] -0.098 | [4] -0.214 | [5] -0.018 | [6] -0.137 | [7] -0.118 | [8] -0.018 | IRAK-1-4 Inhibitor I 0.056

ABCF3 (UniProt Q9NUQ8)
inactive: erlotinib 0.005 | [1] 0.013 | [2] -0.049 | [3] 0.011 | [4] 0.009 | [5] -0.011 | [6] -0.065 | [7] 0.022 | [8] -0.033 | IRAK-1-4 Inhibitor I -0.037

ARAP1 (UniProt Q96P48)
Chain of UniProt Q96P48 (Q96P48 whole entry, looked up): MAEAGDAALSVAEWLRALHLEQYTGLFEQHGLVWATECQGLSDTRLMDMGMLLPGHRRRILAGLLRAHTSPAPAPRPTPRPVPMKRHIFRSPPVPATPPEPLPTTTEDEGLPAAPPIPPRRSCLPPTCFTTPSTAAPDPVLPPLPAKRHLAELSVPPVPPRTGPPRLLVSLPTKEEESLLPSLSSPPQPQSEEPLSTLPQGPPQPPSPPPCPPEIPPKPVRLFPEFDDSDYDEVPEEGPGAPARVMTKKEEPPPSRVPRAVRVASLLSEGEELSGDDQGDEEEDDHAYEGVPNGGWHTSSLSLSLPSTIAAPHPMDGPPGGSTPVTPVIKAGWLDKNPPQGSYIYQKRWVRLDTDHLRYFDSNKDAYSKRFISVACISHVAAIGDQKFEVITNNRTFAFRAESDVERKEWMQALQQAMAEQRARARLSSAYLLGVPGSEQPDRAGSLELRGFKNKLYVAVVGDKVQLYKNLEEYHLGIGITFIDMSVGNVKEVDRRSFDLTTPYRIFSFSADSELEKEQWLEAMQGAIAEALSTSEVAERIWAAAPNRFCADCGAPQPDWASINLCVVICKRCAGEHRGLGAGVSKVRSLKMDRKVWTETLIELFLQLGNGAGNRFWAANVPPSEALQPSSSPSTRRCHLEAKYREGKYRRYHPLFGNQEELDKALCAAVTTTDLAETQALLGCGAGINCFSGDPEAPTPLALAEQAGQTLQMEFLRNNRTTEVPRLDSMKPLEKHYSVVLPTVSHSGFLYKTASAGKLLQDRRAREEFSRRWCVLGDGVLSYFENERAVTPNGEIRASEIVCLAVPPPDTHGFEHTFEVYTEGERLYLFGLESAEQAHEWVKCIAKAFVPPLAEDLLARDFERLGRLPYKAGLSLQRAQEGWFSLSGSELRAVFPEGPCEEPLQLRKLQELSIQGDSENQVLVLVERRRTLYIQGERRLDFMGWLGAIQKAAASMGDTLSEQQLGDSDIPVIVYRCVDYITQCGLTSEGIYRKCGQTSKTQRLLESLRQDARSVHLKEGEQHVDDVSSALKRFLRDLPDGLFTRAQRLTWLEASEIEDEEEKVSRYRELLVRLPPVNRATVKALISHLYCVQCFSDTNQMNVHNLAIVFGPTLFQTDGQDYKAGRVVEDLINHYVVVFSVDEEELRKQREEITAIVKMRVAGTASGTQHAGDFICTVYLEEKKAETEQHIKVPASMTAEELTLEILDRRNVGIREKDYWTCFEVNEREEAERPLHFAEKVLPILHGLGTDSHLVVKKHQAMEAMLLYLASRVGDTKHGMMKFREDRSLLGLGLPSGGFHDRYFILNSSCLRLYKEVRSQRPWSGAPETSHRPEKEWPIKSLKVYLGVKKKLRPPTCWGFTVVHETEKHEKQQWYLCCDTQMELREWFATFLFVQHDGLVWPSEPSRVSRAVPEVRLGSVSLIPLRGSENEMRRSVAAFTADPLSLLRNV
inactive: erlotinib 0.003 | [1] -0.164 | [2] -0.041 | [3] 0.024 | [4] 0.022 | [5] 0.022 | [6] 0.013 | [7] -0.01 | [8] -0.007 | IRAK-1-4 Inhibitor I 0.008

ADD1 isoform 4 (UniProt P35611)
inactive: erlotinib -0.016 | [1] -0.059 | [2] 0.011 | [3] 0.089 | [4] -0.088 | [5] -0.081 | [6] -0.025 | [7] 0.028 | [8] -0.009 | IRAK-1-4 Inhibitor I 0.093

ABL1 isoform 2 (UniProt P00519)
Chain of UniProt P00519 (P00519 whole entry, looked up): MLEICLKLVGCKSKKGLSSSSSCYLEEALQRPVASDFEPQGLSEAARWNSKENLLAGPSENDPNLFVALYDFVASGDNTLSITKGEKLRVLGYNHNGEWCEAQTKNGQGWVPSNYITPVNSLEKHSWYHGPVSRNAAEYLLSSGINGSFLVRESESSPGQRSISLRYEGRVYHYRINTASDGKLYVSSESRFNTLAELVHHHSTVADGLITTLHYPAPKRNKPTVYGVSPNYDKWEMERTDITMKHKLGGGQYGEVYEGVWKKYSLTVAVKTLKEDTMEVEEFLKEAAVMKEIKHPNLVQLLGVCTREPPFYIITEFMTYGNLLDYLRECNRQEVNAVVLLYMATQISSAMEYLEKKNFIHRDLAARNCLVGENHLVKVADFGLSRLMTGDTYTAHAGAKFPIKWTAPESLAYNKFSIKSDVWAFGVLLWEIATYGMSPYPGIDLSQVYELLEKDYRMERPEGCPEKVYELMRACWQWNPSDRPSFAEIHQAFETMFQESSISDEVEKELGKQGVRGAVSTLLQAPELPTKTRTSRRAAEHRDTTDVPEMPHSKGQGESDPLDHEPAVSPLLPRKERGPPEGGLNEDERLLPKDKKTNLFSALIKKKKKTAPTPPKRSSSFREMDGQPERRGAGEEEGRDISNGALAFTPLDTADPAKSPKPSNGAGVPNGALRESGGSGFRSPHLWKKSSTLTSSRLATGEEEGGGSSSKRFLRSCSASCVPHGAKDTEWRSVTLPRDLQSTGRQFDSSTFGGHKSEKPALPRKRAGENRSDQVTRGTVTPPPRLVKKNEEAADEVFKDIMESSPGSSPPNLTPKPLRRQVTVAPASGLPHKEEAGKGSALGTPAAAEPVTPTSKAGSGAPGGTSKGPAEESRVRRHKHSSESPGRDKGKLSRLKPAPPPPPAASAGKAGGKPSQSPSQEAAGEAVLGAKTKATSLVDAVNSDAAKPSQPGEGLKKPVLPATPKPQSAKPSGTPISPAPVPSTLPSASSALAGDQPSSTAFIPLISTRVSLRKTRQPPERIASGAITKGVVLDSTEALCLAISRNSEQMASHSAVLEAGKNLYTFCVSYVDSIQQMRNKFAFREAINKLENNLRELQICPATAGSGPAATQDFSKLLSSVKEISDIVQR
inactive: erlotinib 0.026 | [1] -0.005 | [2] -0.013 | [3] 0.026 | [4] -0.027 | [5] 0.033 | [6] -0.022 | [7] -0.035 | [8] 0.015 | IRAK-1-4 Inhibitor I -0.01
